BL2 CD40 inh: inhibitors of CD40-induced NF-kB signaling, primary screen, BL2 cells, luciferase reporter, single point; inhibition, % at 10 µM; CD40L-induced, 4 h; 83,000 compounds, 0.94% hits;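 active = mean inhibition of at least 50% with a set share of replicates also reaching that level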;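 also: 0% = neutral control wells and 100% = IKK inhibitor VII at 50 µM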
* hit, by the source's call; [ ] = dose if it differs, or a comment. The entries come from a sample that favours hits as a whole.

SMILES	BL2 CD40 inh
C[N+](C)(C)CCC(=O)N1C/C(=C/c2ccccc2)C(=O)/C(=C\c2ccccc2)C1	-60.1
N#C[C@H]1[C@@H](c2ccc(-c3cccc(F)c3)cc2)[C@H](CO)N1C(=O)NC1CCCC1	-3.2[25 µM]
CC(=NNc1nc2ccccc2o1)c1cc2ccccc2cn1	-10.3
Cc1onc(-c2ccccc2)c1C(=O)OCC(=O)Nc1ccccc1	-11.8
N#C[C@H]1[C@H](c2ccccc2-c2cccc(F)c2)[C@@H](CO)N1C(=O)C1CC1	-1.2[25 µM]
C[C@@H]1CN([C@@H](C)CO)C(=O)Cc2cc(NS(=O)(=O)c3ccc(F)cc3)ccc2O[C@@H]1CN(C)Cc1ccc(C(F)(F)F)cc1	47.2*
O=C(C1CCCC1)N1CC(=O)N2[C@H](CO)[C@@H](c3ccc(C#Cc4cccc(F)c4)cc3)[C@@H]2C1	8.5
O=C(Nn1cnnc1)c1cc2c(s1)CCCC2	-1.0
CNC[C@@H]1OCCCC[C@@H](C)Oc2ccc(NC(=O)Nc3ccc(C(F)(F)F)cc3)cc2C(=O)N([C@H](C)CO)C[C@H]1C	2.5
O=C(C1CCCC1)N1CC(=O)N2[C@@H](CO)[C@H](c3ccc(C#CCc4ccccc4)cc3)[C@@H]2C1	92.8*
Cc1ccc(S(=O)(=O)N[C@@H]2CC[C@@H](CCNC(=O)C3CCCC3)O[C@@H]2CO)cc1	-5.8
O=C(Nc1ccccc1F)N1C[C@@H]2[C@H](c3ccccc31)[C@H](CO)N2C(=O)C1CCCC1	-39.0
CCCN1[C@@H]2c3ccc(-c4ccccc4OC)c(=O)n3C[C@@H]2[C@@H](CO)[C@@H]1C(=O)N(C)C	-1.0[25 µM]
COc1ccc(-c2ccc([C@@H]3[C@H](C#N)N(C(=O)c4cccc(F)c4)[C@H]3CO)cc2)cc1	20.0[25 µM]
Cc1cc(C)nc(NNS(=O)(=O)c2ccc(Cl)cc2)n1	2.7
C[C@H]1CN([C@@H](C)CO)C(=O)CCCn2cc(nn2)CO[C@H]1CN(C)Cc1ccc2c(c1)OCCO2	0.9
C[C@@H]1CN([C@H](C)CO)C(=O)c2cc(C3=CCCC3)cnc2O[C@@H]1CN(C)C(=O)Nc1ccc(C(F)(F)F)cc1	6.4[25 µM]
CC1CC(C)C(=O)C(C(CC2CC(=O)NC(=O)C2)OC(=O)CC(=O)c2ccccc2)C1 (stereo unspecified)	56.4*
CO[C@@H]1CN(C)C(=O)c2cc(NC(=O)C3CC3)ccc2OC[C@H](C)N(CC2CCCC2)C[C@@H]1C	-5.8
COC(=O)c1ccc(CSc2cc(C)c3ccccc3n2)o1	65.7*
N#C[C@@H]1[C@@H](c2ccccc2C2=CCCCC2)[C@H](CO)N1C(=O)NC1CCCCC1	5.7
C[n+]1c(-c2ccccc2)cc2c(=Cc3ccc([N+](=O)[O-])cc3)c3ccccc3n21	110.0*
COc1ccc2c3c([nH]c2c1)[C@H](CO)N(C(=O)Nc1ccc(F)cc1)CC31CN(Cc2cc(F)ccc2F)C1	55.9*[25 µM]
CC1CN(Cc2ccccc2)C(=O)N(c2ccccc2)C1=O (stereo unspecified)	-3.0
O=c1[nH]c(=O)n(C2CCCO2)cc1F (stereo unspecified)	2.1
SMILES	BL2 CD40 inh
COc1ccc(-c2cc(NC=O)c3ncc(-c4cccc(C(=O)N(C)C)c4)n3c2)cn1	-19.6
CC1CC(Nc2ccccc2)c2ccccc2N1C(=O)c1cccnc1 (stereo unspecified)	3.3
CC(C)NC(=O)N1Cc2cc(C(=O)NC3CCC3)nc(-c3cccc(-c4cncnc4)c3)c2[C@@H]1CCO	9.6[25 µM]
COc1ccccc1NC(=O)N(C)C[C@H]1OCc2ccccc2-c2c(n(C)c3ccccc23)C(=O)N([C@@H](C)CO)C[C@H]1C	0.8
CCOC(=O)c1c(-c2ccc(C)o2)csc1NC(=O)CN1CCC(C(N)=O)CC1	-5.6
O=C(Nc1ccc2c(c1)OCO2)N[C@@H]1CC[C@@H](CCNC(=O)C2CCCC2)O[C@H]1CO	-1.2
COc1ccc(-c2cccc(NC(=O)c3ccco3)c2)nn1	-10.1
O=C1CCC(C(=O)OCC(=O)c2ccccc2)N1 (stereo unspecified)	11.0
Cc1ccccc1OCC(=O)Nc1ccc2c(c1)C(=O)c1ccccc1C2=O	-9.2
CC(C)CC#Cc1ccc([C@@H]2[C@H](CO)N3C(=O)CN(C(=O)NC4CCCC4)C[C@@H]23)cc1	17.7
COc1ccc([C@H]2C/C=C\C[C@H](c3cccc(Cl)c3)NC(=O)[C@@H](c3ccccc3)CC(=O)N2)c(OC)c1	8.3[25 µM]
C[C@@H]1CN([C@@H](C)CO)C(=O)c2c(c3ccccc3n2C)-c2ccccc2CO[C@H]1CN(C)C(=O)Nc1ccc(-c2ccccc2)cc1	-5.5
Fc1cccc(CN2[C@@H]3CNC[C@H]2C3c2ccc(-c3ccncc3)cc2)c1 (stereo partly specified)	-8.9[25 µM]
CO[C@@H]1CN(C)C(=O)c2cc(NS(=O)(=O)c3cccc(Cl)c3)ccc2OC[C@H](C)NC[C@H]1C	-6.4[25 µM]
Cc1ccc(-c2ccc([C@H]3[C@H]4CN(C(=O)NC(C)C)CC(=O)N4[C@H]3CO)cc2)cc1	5.3[25 µM]
COc1ccc(CN(C)C[C@@H]2Oc3ccc(NC(=O)NC(C)C)cc3C(=O)N([C@H](C)CO)C[C@@H]2C)cc1	-0.2
CNC(=O)C1OC(n2cnc3c(NCc4cccc(I)c4)ncnc32)C(O)C1O (stereo unspecified)	-5.3[25 µM]
COC(C(=O)Nc1ccc(S(=O)(=O)N2CCCCC2)cc1)c1ccccc1 (stereo unspecified)	-2.1
O=C(COC(=O)c1cccs1)c1ccc2c(c1)OCCO2	113.1*
COc1ccccc1CNC(=O)C[C@@H]1CC[C@H]2[C@@H](COC[C@@H](O)CN2Cc2ccc3c(c2)OCO3)O1	4.9[25 µM]
O=C(Nc1cc(F)ccc1F)N[C@@H]1CC[C@@H](CCn2cc(C3CCCC3)nn2)O[C@H]1CO	2.5
COc1cccc(CN2C[C@@H]3N[C@H](C2)C3c2ccc(-c3ccncc3)cc2)c1 (stereo partly specified)	1.5[25 µM]
COCC#Cc1ccc([C@H]2[C@@H](CO)N3C(=O)CN(C(=O)C4CCCC4)C[C@H]23)cc1	-4.0
O=C1C=CC2C3C(=O)N(c4ccccc4)C(=O)C3C1N2Cc1ccccc1 (stereo unspecified)	100.0*
Cc1cc(NCCCn2ccnc2)n2ncc(-c3ccccc3)c2n1	88.4*
SMILES	BL2 CD40 inh
N#C[C@H]1[C@@H](c2ccccc2-c2ccccc2F)[C@H](CO)N1C(=O)C1CCOCC1	-10.2[25 µM]
c1ccc(-c2nc(-c3ccccn3)no2)cc1	87.3*
NC(=O)C(CCCCN1CCCCC1)(c1ccccc1)c1ccccc1	2.3
CCCNC(=O)N1[C@H](CO)[C@H](c2ccc(-c3cccc(OC)c3)cc2)[C@@H]1C#N	67.9*[25 µM]
COc1ccc(NC(=O)c2ccccc2NC(=O)c2ccco2)cc1	-7.7
COC(=O)CNC(=O)c1cccc(Cl)c1	12.7
C[C@H]1CN([C@@H](C)CO)C(=O)c2c(c3ccccc3n2C)-c2ccccc2CO[C@H]1CN(C)C(=O)Nc1cccc(Cl)c1Cl	22.8[25 µM]
O=C(Oc1ccccc1C(=O)Oc1ccccc1)c1cccnc1	-9.6
COc1cccc(-c2ccc3c(c2)[C@@H]2[C@@H](CCN2S(=O)(=O)c2ccccc2F)[C@H](CO)N3)c1	8.8[25 µM]
Cc1ccc(S(=O)(=O)C=CS(=O)(=O)c2ccc(C)cc2)cc1	101.0*
CCCNC(=O)N1[C@H](CO)[C@H](c2ccccc2)[C@H]1CNC(C)=O	1.9
CC(=O)N1[C@H](CO)[C@H](c2ccc(-c3ccccc3)cc2)[C@@H]1CNC(=O)C1CC1	1.9
CC1(C)CC(=O)C/C(=N/Nc2nc3ccccc3s2)C1	49.7*
CC(C)NC(=O)N(C)C[C@H]1Oc2ccc(N)cc2CC(=O)N(C)C[C@@H]1C	-1.9
C[C@H](CO)N1C[C@H](C)[C@H](CN(C)Cc2ccc(O)cc2)OCc2cn(nn2)CCCC1=O	-5.6

Screens: PubChem, Broad Institute
